In all, about 410,000 compounds went through this assay and about 18,000 (4.4%) were called active. Another 7% or so got no clear call; they are omitted. Shown is part of a subset that was picked to be rich in actives. A number with no mark means an inactive call. Cut-off read from the data, not from the text of the source: active = activity change below about -60%; inconclusive = no clear call, values can overlap the other calls; inactive = above about -39%.
Assay: qHTS Assay for inhibitors of the human cytomegalovirus (HCMV)
Conditions: HFF cells, HCMV-luciferase reporter, 72 h; at 57.5 µM; hits give low values
Method in brief: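 Inhibition of viral replication was scored as loss of reporter luminescence in HFFs infected with HCMV-luciferase (MOI 1 PFU/cell) for 72 h; compounds tested at 2 doses, normalized to buffer and Salinomycin controls.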
% is set by controls: 0 for no effect and ±100 for the full control effect.

Point of comparison: `O=C(Nc1ccc2c(c1)OCCO2)C1c2ccccc2OCC(=O)N1Cc1ccccn1` (configuration not stated), activity change, negative = inhibition 3.21%. Against it:
- COc1ccc(CNC(=O)c2cc3c(s2)-c2ccccc2OC3)cc1 — lower, -13.2%
- COc1cc(CNC(=O)c2cc3n(n2)CCCN(Cc2cccc(F)c2)C3=O)cc(OC)c1OC — lower, -12.3%
- C=C(C)CSc1nnc(-c2ccc(C)cc2)n1N — lower, -8.53%
- N#Cc1ccc(-c2cccs2)nc1SCc1ccc(Br)cc1 — higher, 5.81%
- CCCCCn1nnnc1C1c2ccccc2C(=O)N1Cc1ccco1 (configuration not stated) — lower, -25.7%
- Cc1ccc(-c2noc(CSc3nnc(-c4ccc(Cl)cc4)n3C)n2)cc1 — lower, -12.3%
- CC1CN(C(=O)N2CCC(C(=O)NCc3cccs3)CC2)c2ccccc2O1 (configuration not stated) — higher, 8.43%
- CCc1ccc(Nc2nn3c(=O)c4cc5c(cc4nc3s2)OCO5)cc1 — higher, 9.55%
- COc1cccc(C(c2nnnn2-c2ccc3c(c2)OCCO3)N2CCC3(CC2)C(=O)NCN3c2ccccc2)c1OC (configuration not stated) — lower, -15.1%
- Cc1oc(-c2ccccc2F)nc1CN1CCC(C(=O)NCCc2ccc(Cl)cc2)CC1 — lower, 0.215%
- COc1ccc(F)c(-c2nc(CN3CCC(c4ccccc4)CC3)c(C)o2)c1 — lower, -14%
- Cc1ccc(N(CC(=O)NCc2ccc(Cl)cc2)S(=O)(=O)N(C)C)cc1 — lower, -16.9%
- COc1ccc2c3c([nH]c2c1)[C@@H](CO)N(C(=O)C1CC1)CC31CCN(Cc2nccs2)CC1 — lower, -2.14%
- COc1ccc(CNC(=O)CSCc2nc(-c3ccccc3F)oc2C)cc1 — lower, -16%
- COc1ccc(N2CCN(C(=O)CCSCc3ccccc3F)CC2)cc1 — lower, -16.4%
- COc1cccc(N=C2SC(C(=O)Nc3cccc(Cl)c3)CC(=O)N2C)c1 (configuration not stated) — lower, -4.69%
- O=C(CSCc1cnn(-c2ccccc2)c1-n1cccc1)NCc1ccc(Cl)cc1 — lower, -3.89%
- CCCn1nnnc1NCc1ccc(OC)cc1 — lower, -30.2%
- CCCC(=O)n1nc(NCc2ccc(OC)cc2)nc1NCc1ccc(OC)cc1 — lower, -26.6%
- Fc1ccccc1Oc1ncnc2c1oc1ccccc12 — lower, -3.15%
- O=C(CC(NCc1cccnc1)C(=O)O)Nc1ccc(O)cc1 (configuration not stated) — higher, 5.47%
- COc1ccccc1NC(=O)CSc1nnc(CNC(=O)c2ccccc2F)o1 — lower, -5.51%
- COc1cc(Cl)c(C)cc1NC(=O)CSc1nnc(CN2CCCC2)o1 — lower, -9.81%
- CCCCSc1ncnc2c1sc1nc(N3CCOCC3)c3c(c12)CCCC3 — lower, 1.23%
- Cc1ccc(-c2nc(Cn3c(=O)cc(-c4ccccc4)c4c(C)nn(C)c43)c(C)o2)cc1 — lower, -9.59%
- Cc1ccc(NC(=O)c2ccc(S(=O)(=O)NCC3CCCO3)cc2)cc1C (configuration not stated) — lower, 0.647%
- O=C(NCC1CCCO1)c1ccc(S(=O)(=O)Nc2ccc(F)cc2)cc1 (configuration not stated) — lower, -30.8%
- CCc1cccc(NC(=O)Cn2nc(CC)n3c(cc4cc(C)ccc43)c2=O)c1 — higher, 18.4%
- COc1ccc(CCNS(=O)(=O)c2cc(-c3cc(C)no3)ccc2C)cc1OC — lower, 0%
- CN(C)CCOC(=O)C(c1ccccc1)C1(O)CCCC1 (configuration not stated) — higher, 31.9%
- CCc1cccc(NC(=O)CN(c2ccc(C)c(C)c2)S(=O)(=O)c2ccsc2C(=O)OC)c1 — higher, 7.64%
- CCCCN(C)CCCNC(=O)CN1N=C(c2ccc(OC)cc2)CCC1=O — lower, -26.4%
- Cc1cccc(NC(c2cccc(F)c2)c2ccc3ccc(C)nc3c2O)n1 (configuration not stated) — higher, 84.7%
- CCC(=O)NC(Nc1cc(C)ccn1)(C(F)(F)F)C(F)(F)F — higher, 27.3%
- CCCNS(=O)(=O)c1ccc(CCC(=O)N2CCCC2)cc1 — lower, -28.5%
- CCNS(=O)(=O)c1ccc(CCC(=O)N2CCN(c3ccc(OC)cc3)CC2)cc1 — lower, -33.4%
- CCOc1cccc2sc(N3CCN(C(=O)C4CC4)CC3)nc12 — lower, -12.2%
- CN1OC[C@@H]2CN(C(=O)C(C)(C)C)[C@H](c3ccc(-n4ccnc4)cc3)C[C@@H]21 — higher, 22.3%
- CCOC(=O)[C@]12CCC=C1N(Cc1cccc3ccccc13)C(=O)[C@H](CC(=O)NCc1cccc(C(F)(F)F)c1)C2 — higher, 19.4%
- Cc1ccc(-n2ncc3c(NCCCn4ccnc4)ncnc32)cc1Cl — higher, 7.64%
- Cc1noc(C)c1C(=O)NC(C)c1ccc2c(c1)OCO2 (configuration not stated) — higher, 59.8%
- CC(NC(=O)c1ccco1)c1ccc2c(c1)OCO2 (configuration not stated) — higher, 11.5%
- COc1ccc(CCC(=O)NCCc2csc(-c3ccc(Cl)cc3)n2)cc1 — higher, 7.81%
- Cn1c(Cc2csc(N)n2)nnc1SC/C=C/c1ccccc1 — lower, -18.7%
- O=C(Nc1ccc(S(=O)(=O)N2CCC(c3nc4ccccc4s3)CC2)cc1)c1ccccc1F — lower, -12.7%
- Cn1c(-c2ccccc2)c[n+]2c1CCCCC2 — lower, -28.9%
- O=C(C[n+]1cc(-c2ccc(Cl)c(Cl)c2)n2c1CCC2)c1cccs1 — lower, -37.8%
- Cn1ccc2cc(S(=O)(=O)N3CCCC(C(=O)NCc4ccccc4F)C3)ccc21 (configuration not stated) — lower, -1.65%
- CCCCOc1ccc(CNC(=O)c2ccc3c(c2)N(C)C(=O)C2CCCCN32)cc1 (configuration not stated) — higher, 25.7%
- CCOC(=O)C1CCCN(S(=O)(=O)c2cc(-c3cc(C)no3)ccc2OC)C1 (configuration not stated) — lower, -10%
- CC(C)c1ccc(NC(=O)Cn2c3ncccc3c(=O)n2-c2ccccc2)cc1 — higher, 8.47%
- COc1ccccc1CC1(C)C(=O)Nc2ccc(OC(F)(F)F)cc21 (configuration not stated) — lower, -18.7%
- CN1CCN(Cc2ccc(OC(F)(F)F)cc2)CC1 — lower, -3.19%
- CCn1c2ccccc2c2cc(CN3CCN(Cc4cccc(Cl)c4)CC3)ccc21 — lower, -0.564%
- Cc1ccc(/C=N/NC(=S)NC2CCCCC2)o1 — lower, -8.71%
- C/C(=N/NC(=O)c1ccc(Br)o1)c1ccc(C)o1 — higher, 80.2%
- Cn1c(=O)c2c(n3c4ccccc4nc13)NC(=O)CC2c1cccc(Cl)c1 (configuration not stated) — lower, 1.23%
- CC(C)Cn1c(C2CC(=O)N(c3ccccc3Cl)C2)nc2ccccc21 (configuration not stated) — lower, -19.6%
- CCCS(=O)(=O)N1CCC(n2c(C(F)(F)F)nc3cccnc32)CC1 — lower, -21.7%
- O=C(Nc1ccc(Cl)cc1C(=O)c1ccccc1)c1cc(Cl)cc(Cl)c1 — higher, 5.04%
- O=C(OCC(O)C(O)COC(=O)c1ccccc1)c1ccccc1 (configuration not stated) — higher, 4.04%
- O=C(NCCCO)c1nn(-c2ccc(Cl)cc2)nc1CO — lower, -7.65%
- CCCSc1nc(NCc2ccco2)c2c3c(sc2n1)COC(C)(CC)C3 (configuration not stated) — lower, -2.99%
- CC(C)c1nc2sc3c(c2c(=O)n1N)CC(C)(C)OC3 — lower, -18.9%
- Cn1c(=O)c2c(ncn2CC(=O)Nc2cccc(C(F)(F)F)c2)n(C)c1=O — lower, 2.82%
- Cc1ccc(C)c(C(O)c2ncc(-c3cccc4ccccc34)[nH]2)c1 (configuration not stated) — higher, 4.52%
- CC(=O)N1CCCc2cc(S(=O)(=O)Nc3ccc(Cl)cc3F)ccc21 — lower, -24.4%
- Cc1ncoc1C(=O)NCCC(c1ccccc1)c1ccccc1 — lower, -6.8%
- CC(CCc1ccccc1)NCC(O)c1cccc([N+](=O)[O-])c1 (configuration not stated) — lower, -22%
- CCOC(=O)C(CCOc1cccc(CC)c1)C(=O)OCC — lower, -23.8%
- CC(=O)Nc1ccc(NC(=O)COc2ccc(S(=O)(=O)NC(C)c3ccccc3)cc2)cc1 (configuration not stated) — higher, 28.7%
- CC(C)NS(=O)(=O)c1ccc(OCC(=O)NC2CCCCCC2)cc1 — lower, -39.9%

For `CN(C)c1cc[n+](Cc2ccccc2)cc1`, the activity change, negative = inhibition was -86.3% (active).
For `O=C1c2ccccc2C(Nc2ccc3c(c2)OCCO3)N1Cc1ccco1` (configuration not stated), the activity change, negative = inhibition was -60.9% (active).
With `Cc1nonc1C1CCCN1Cc1nc(-c2ccc(F)cc2F)oc1C` (configuration not stated) the activity change, negative = inhibition was -69.4% (active).
For `COc1ccc(N2CCN(C(=O)CSCc3nc(-c4ccccc4Cl)oc3C)CC2)cc1`, the activity change, negative = inhibition was -81.2% (active).
For `COc1ccc(CNc2c(CO)cnc3c2cnn3C)cc1`, the activity change, negative = inhibition was -66.6% (active).
With `CCC(=O)Nc1ccc(C(=O)CSc2nnc(CNc3ccc(Cl)cc3)o2)cc1OC` the activity change, negative = inhibition was -87.9% (active).
For `O=C(Nc1ccc(S(=O)(=O)NCC2CCCO2)cc1)c1ccc(F)cc1` (configuration not stated), the activity change, negative = inhibition was -71.5% (active).
For `CN(C)CC1Oc2ccccc2OC1(O)c1ccccc1` (configuration not stated), the activity change, negative = inhibition was -104% (active).
With `CCc1nn(-c2cc(Oc3cccc4ccccc34)nc(-c3ccccc3)n2)c(N)c1C#N` the activity change, negative = inhibition was -68% (active).
For `Cc1ccnc(NC(c2ccc(C(F)(F)F)cc2)c2ccc3cccnc3c2O)c1` (configuration not stated), the activity change, negative = inhibition was -97.9% (active).
In the case of `CCNS(=O)(=O)c1ccc(CCC(=O)N2CCN(c3cc(Cl)ccc3C)CC2)cc1`, the activity change, negative = inhibition is reported as -68.5% (active).
In the case of `CC(NC(=O)Nc1cccc([N+](=O)[O-])c1)c1ccc2c(c1)OCO2` (configuration not stated), the activity change, negative = inhibition is reported as -64.3% (active).
With `Cc1ccc(C(=O)C[n+]2cc(-c3ccccc3)n3c2CCCCC3)cc1` the activity change, negative = inhibition was -92.1% (active).
For `CCc1ccc2c(c1)NC(=O)C2(C)Cc1ccc(OC(F)(F)F)cc1` (configuration not stated), the activity change, negative = inhibition was -75.3% (active).
In the case of `C/C(=N\NC(=S)NC1CCCCC1)c1ccc(C)o1`, the activity change, negative = inhibition is reported as -90.6% (active).
For `O=C(NC1=CC(=O)c2ccccc2C1=O)c1ccccc1`, the activity change, negative = inhibition was -66.1% (active).
For `CCC1(C)Cc2c(sc3[nH]c(=S)n(Cc4ccccc4)c(=O)c23)CO1` (configuration not stated), the activity change, negative = inhibition was -69.4% (active).
For `CC(Cc1ccccc1)NCCC(c1ccccc1)c1ccccc1` (configuration not stated), the activity change, negative = inhibition was -91.4% (active).
In the case of `CC(C)NS(=O)(=O)c1ccc(OCC(=O)Nc2ccc3c(c2)OCCO3)cc1`, the activity change, negative = inhibition is reported as -82.2% (active).

Source: PubChem BioAssay AID1259415 (National Center for Advancing Translational Sciences (NCATS), 2018)
